Measurements reported in PubChem BioAssay AID492952 (Southern Research Specialized Biocontainment Screening …, 2010).
Among all 2,300 compounds or so, about 1,500 (65%) were called active. The rule behind the calls is not given here. The set was probably picked from earlier hits. Some of the results follow. Results with a measured potency or affinity are listed apart.

Test: replicating M. tuberculosis growth inhibition, dose response, non-replicating M. tuberculosis project, H37Rv (AID 492952);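 note: Mycobacterium tuberculosis grown in culture; growth inhibition read after a week of incubation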
Settings: series mostly up to 50 µM

Row | SMILES | outcome
1 | COc1ccc(CNC(=O)COC(=O)C2CC3C=CC2C3)cc1 (stereo not given) | inactive
2 | CCCCNC(=O)Cc1ccc(C)cc1 | inactive
3 | CC(C)CSc1nnc2c3ccccc3n(C)c2n1 | inactive
4 | O=C(c1cc2ccccc2o1)c1nc2c(n1O)CCCCC2 | inactive
5 | CCCOC(=O)c1ccc(NC(=O)Cc2cccs2)cc1 | inactive
6 | CCCOC(=O)c1ccc(NC(=O)C2C3C=CC(O3)C2C(=O)O)cc1 (stereo not given) | inactive
7 | CCCCOC(=O)c1ccc(NC(=O)C2CCCO2)cc1 (stereo not given) | inactive
8 | O=C(Nc1ccccc1)c1ccc(Br)o1 | inactive
9 | CC1CCN(S(=O)(=O)c2cccc(C(=O)Oc3ccc([N+](=O)[O-])cc3)c2)CC1 | inactive
10 | C=CCN(CC=C)C(=O)Cc1ccc(F)cc1 | inactive
11 | O=C(CCNc1cccc(F)c1)c1cccc([N+](=O)[O-])c1 | inactive
12 | Nc1ccccc1C(=O)NNC1=C(C(=O)C(F)(F)F)CCC1 | inactive
13 | COc1ccc(C)c2sc(NC(=O)CCS(=O)(=O)c3ccccc3)nc12 | inactive
14 | O=C(NC1CCCC1)c1cc(-c2cccs2)on1 | inactive
15 | Cc1ccc(-c2nnc(-c3cccs3)o2)cc1 | inactive
16 | CN1C(=O)CC(N2CCC(c3nc4ccccc4s3)CC2)C1=O (stereo not given) | inactive
17 | COc1ccc(OCCOC(=O)CCS(=O)(=O)c2ccc(C)cc2)cc1 | inactive
18 | CSc1ccc(COC(=O)CCS(=O)(=O)c2ccc(C)cc2)cc1 | inactive
19 | O=C(COc1ccc(F)cc1)Nc1ccc2c(c1)OCCO2 | inactive
20 | O=C(CCS(=O)(=O)c1ccc(Cl)cc1)Oc1ccc2c(c1)OCO2 | inactive
21 | Cc1ccc(NC(=O)CC2SC3=NCCCN3C2=O)c(C)c1 (stereo not given) | inactive
22 | CC(C)c1ccc(C2=C(O)c3ccccc3C(=O)C2=O)cc1 | inactive
23 | CC(CN1CCOCC1)OC(=O)c1ccc2c(c1)OCCO2 (stereo not given) | inactive
24 | CCOC(=O)Nc1ccc2c(c1)N(C(=O)CCN1CCOCC1)c1ccccc1S2=O (stereo not given) | inactive
25 | NCCCN1CCOCC1 | inactive

Row | SMILES | outcome
26 | Cc1ccc(C(=O)CCC2CCCC2=O)cc1 (stereo not given) | inactive
27 | CC1CCCN(CCSc2ccc(Cl)cc2)C1 (stereo not given) | inactive
28 | Clc1ccc(SCCCCN2CCNCC2)cc1 | inactive
29 | CCOC(=O)C1CCN(CCCSc2ccc(Cl)cc2)CC1 | inactive
30 | O=Cc1ccc(-c2ccc(Cl)cc2Cl)[nH]1 | inactive
31 | Fc1ccc(COc2ccc(-c3nnco3)cc2)cc1 | inactive
32 | O=C(CCCSc1nc2ccccc2s1)NCc1ccco1 | inactive
33 | COC(=O)CCSCc1cn2cc(Cl)ccc2n1 | inactive
34 | Cc1cc2n(n1)SC(Nc1ccccc1)N2 (stereo not given) | inactive
35 | CC(C)n1c(=S)[nH]c2ccccc2c1=O | inactive
36 | CC(C)(C)NCc1cc(Br)ccc1OC1CCCC1 | inactive
37 | COc1ccc(-n2c3c(cc(C(=O)NNc4ccccc4)c2=O)C(=O)CC(C)(C)C3)cc1 | inactive
38 | Clc1ccccc1OCc1nnc(-c2ccccc2)o1 | inactive
39 | c1ccc(Cc2nnc(-c3ccccc3)o2)cc1 | inactive
40 | O=C1NC(=S)S/C1=C\c1ccc(SCc2ccco2)o1 | inactive
41 | CN(CC(=O)Nc1ccc(Cl)cc1)C1CCCCC1 | inactive
42 | COc1ccc(OCCCC(=O)Nc2ccc(N3CCOCC3)cc2)cc1 | inactive
43 | Cc1ccc(C(=O)C=CNNC(=O)c2ccccc2)cc1 | inactive
44 | O=C(C1CCN(C2CC(=O)N(Cc3ccccc3)C2=O)CC1)N1CCCCCC1 (stereo not given) | inactive
45 | CC(C)CN(Cc1c(O)ccc2ccccc12)CC(C)C | inactive
46 | COc1ccccc1CCNC(=O)c1ccc(C)o1 | inactive
47 | COc1ccc(C(=O)C=CNNC(=O)c2ccc(Cl)cc2)cc1 | inactive
48 | O=C(NCCSc1ccccc1)c1ccc(Br)cc1 | inactive
49 | CCOc1ccc(NC(=O)CCNC(=O)c2ccc(Br)cc2)cc1 | inactive
50 | O=C(Oc1cccc2cccnc12)c1cccc(-n2cnnn2)c1 | inactive

Row | SMILES | outcome
51 | Cc1ccc(C2=N/C(=C\c3cccnc3)C(=O)O2)cc1 | inactive
52 | Cc1cccc(C2=N/C(=C\c3cccnc3)C(=O)O2)c1 | inactive
53 | CN(CCCCOc1ccc(F)cc1)Cc1ccccc1 | inactive
54 | CN(CCOCCOc1ccc(F)cc1)Cc1ccccc1 | inactive
55 | O=C1CC(N2CCN(c3ccccc3)CC2)C(=O)N1CCc1ccccc1 (stereo not given) | inactive
56 | CC(NC(=O)COc1ccccc1F)C1CC2CCC1C2 (stereo not given) | inactive
57 | O=C(COc1ccccc1)NC1CCCCC1 | inactive
58 | O=C(NCCC1=CCCCC1)c1coc(=O)c(Br)c1 | inactive
59 | COc1cc(/C=N/Nc2cccc3cccnc23)cc(OC)c1O | inactive
60 | COc1ccc(N2CCN(CC(=O)NC(=O)NC(C)(C)C)CC2)cc1 | inactive
61 | COc1ccc(OCC(=O)Nc2ccc(N3CCN(C(=O)c4ccco4)CC3)cc2)cc1 | inactive
62 | CN(C)Cc1ccccc1Sc1ccc(Br)cc1 | inactive
63 | CC1CCCN(CCCOc2ccc([N+](=O)[O-])cc2)C1 (stereo not given) | inactive
64 | O=C1c2ccccc2C(=O)N1CCOc1ccc(F)cc1 | inactive
65 | COc1ccccc1N=Cc1nc(-c2ccccc2)oc1OC(C)=O | inactive
66 | COc1ccc(N=Cc2nc(-c3ccccc3)oc2OC(C)=O)cc1 | inactive
67 | CC1(C)CC(=O)C2=C(C1)OC(N)=C([N+](=O)[O-])C2c1ccc(C#N)s1 (stereo not given) | inactive
68 | C/C(=N\NC(=O)COc1cccc(C)c1)c1ccc2ccccc2c1O | inactive
69 | Cc1ccc(N2C(=O)CC(Sc3nccc(C)n3)C2=O)cc1 (stereo not given) | inactive
70 | O=C(CCC1CCCC1)NCc1ccccn1 | inactive
71 | COc1cccc(C(=O)C2CCCN(CC3=Cc4cc(OC)ccc4OC3)C2)c1 (stereo not given) | inactive
72 | CCOC(=O)N1CCC(NC(=O)C2CCN(c3nc(-c4ccc(OC)cc4)no3)CC2)CC1 | inactive
73 | COc1cccc(CC2(CO)CCCN(Cc3sc(N4CCCC4)nc3Cl)C2)c1 (stereo not given) | inactive
74 | CN1C(=O)CC(Sc2ccccc2C(=O)O)C1=O (stereo not given) | inactive
75 | C/C(=C\C(=O)c1ccc(Br)cc1)NNC(=O)c1ccccc1 | inactive

Row | SMILES | outcome
76 | CC(C)=CC1C(C(=O)Nc2ccc(Br)cn2)C1(C)C (stereo not given) | inactive
77 | Cn1[nH]c(-c2ccccc2)c(/C=N/O)c1=O | inactive
78 | CCOc1ccc(NCC(=O)c2ccc(C)cc2)cc1 | inactive
79 | COc1ccc(C(O)CNc2ccc(C)cc2)cc1 (stereo not given) | inactive
80 | CCOc1ccc(NC(=O)Cn2sc3nc(C)cc(C)c3c2=O)cc1 | inactive
81 | O=C1CCC(=O)N1CNc1ccc(Oc2ccccc2)cc1 | inactive
82 | CCOC(=O)CCSc1n[nH]c(=S)s1 | inactive
83 | CC(=O)N1CCN(C(=O)CC2OC(=O)c3ccccc32)CC1 (stereo not given) | inactive
84 | CCn1ccc(C(=O)Nc2cccc(Cl)c2)n1 | inactive
85 | O=C(COc1ccc(Br)cc1)N/N=C1/SCC(=O)N1Cc1ccco1 | inactive
86 | COc1ccccc1C(=O)OCC(=O)Nc1ccc(Cl)cn1 | inactive
87 | O=C(COC(=O)CC1CCCC1)Nc1ccc(Cl)cn1 | inactive
88 | O=C(O)c1ccc(NCc2ccc(Br)cc2)cc1 | inactive
89 | COc1ccc(CC(=O)OCC(=O)Nc2ccc(Br)cc2)cc1 | inactive
90 | O=C(COc1ccccc1)Nc1ccc(Cl)cn1 | inactive
91 | Cc1ccc(OCC(=O)Nc2ccc([N+](=O)[O-])cc2)cc1 | inactive
92 | O=C(CCC1CCCC1)Nc1ccc(Br)cn1 | inactive
93 | O=C(OCC#CCSc1nnc(-c2ccncc2)o1)c1cccs1 | inactive
94 | O=C(NCc1cccs1)c1ccc([N+](=O)[O-])cc1 | inactive
95 | OC(C#CCN1CCOCC1)c1cccs1 (stereo not given) | inactive
96 | Nc1ccc(C(=O)N/N=C\C=C\c2ccc([N+](=O)[O-])cc2)cc1 | inactive
97 | CCOC(=O)c1csc(NC(=O)COc2ccc(Cl)cc2Cl)n1 | inactive
98 | O=C(N/N=C/c1cc(Br)ccc1O)c1ccccc1Cl | inactive
99 | O=C1NC(Cc2c[nH]c3ccccc23)C(=O)N1CCOc1ccccc1 (stereo not given) | inactive
100 | COC(=O)COc1ccc(S(=O)(=O)NCc2ccc3c(c2)OCO3)cc1 | inactive

Row | SMILES | outcome
101 | Cc1cc(Cl)ccc1N(CC(=O)NCc1ccccc1)S(C)(=O)=O | inactive
102 | O=C(NCc1ccc(Cl)cc1)c1n[nH]c([N+](=O)[O-])c1Cl | inactive
103 | c1ccc(-c2nnc(SCc3cn4ccsc4n3)o2)cc1 | inactive
104 | Fc1ccc(-c2nnc(CSc3nnc(-c4cccs4)o3)o2)cc1 | inactive
105 | CCn1cc(C(=O)NC(C)C23CC4CC(CC(C4)C2)C3)cn1 (stereo not given) | inactive
106 | CCOC(=O)Nc1ccc2c(c1)N(C(=O)CCCl)c1ccccc1[S@]2=O | inactive
107 | CN(C)CCC(=O)N1c2ccccc2Sc2ccc(Cl)cc21 | inactive
108 | O=Cc1coc2ccc3ccccc3c2c1=O | inactive
109 | Cc1ccc(C)c(NC(=O)COC(=O)c2cc3ccccc3oc2=O)c1 | inactive
110 | CCOc1ccccc1OC(=O)c1cc2ccccc2oc1=O | inactive
111 | CC1(c2nnc(Cc3ccccc3)o2)CC(c2ccccc2[N+](=O)[O-])=NO1 (stereo not given) | inactive
112 | C/C(=N\O)c1cc(Cl)ccc1O | inactive
113 | CC(C)=CCN1CCN(Cc2cn(C(C)C)c3ccccc23)CC1CCO (stereo not given) | inactive
114 | CCOc1ccc(-c2ccc(C=O)o2)c([N+](=O)[O-])c1 | inactive
115 | O=[N+]([O-])c1ccc(N2CCCCCC2)c2nonc12 | inactive
116 | CC(C)N1CCc2c(sc(NC(=O)CCS(=O)(=O)c3ccccc3)c2C#N)C1 | inactive
117 | N=C1/C(=C\c2coc3ccccc3c2=O)C(=O)N=C2SC=CN12 | inactive
118 | CSC1=NSC2=NC(=O)/C(=C\c3cccs3)C(=N)N12 | inactive
119 | c1cncc(-c2noc(CC3CCCCC3)n2)c1 | inactive
120 | O=C(CCSc1ccc(Cl)cc1)Nc1cccnc1 | inactive
121 | COc1ccc(C(=O)CC(=O)C(=O)NCCc2cccc(C)c2)cc1 | inactive
122 | CC[n+]1c(/C=C(\C)Nc2ccccc2)sc2ccccc21 | inactive
123 | Cc1nnc(C)n1/N=C/c1cc(Br)cc(Br)c1O | inactive
124 | COc1cc(C2C3=C(CC(C)(C)CC3=O)OC(N)=C2[N+](=O)[O-])ccc1O (stereo not given) | inactive
125 | CCOC(=O)CC(NS(=O)(=O)Cc1ccccc1)c1ccc(C)cc1 (stereo not given) | inactive
